# The source made the active and inactive calls. The calls were made as follows: active = hit-call score of the fitted dose curve at least 0.9, where 1 is the maximum; inactive = score below 0.9.
# Assay: CEETOX_H295R_11DCORT: CeeTox H295R High-throughput Steroidogenesis Assay for 11-Deoxycortisol (11DCORT) (AID 2283432);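 as to AC50: 11-deoxycortisol secreted into the medium measured by LC-MS/MS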
# Settings: actives raise or lower the signal
# Description: CEETOX_H295R is a cell-based, multiplexed-readout assay that uses H295R, a human adrenal gland cell line, with measurements taken at 48 hours after chemical dosing in a 96-well plate.CEETOX_H295R_11DCORT is one of 23 assay component(s) measured or calculated from the CEETOX_H295R assay. It is designed to make measurements of hormone induction, a form of inducible reporter, as detected with absorbance signals by HPLC-MS-MS technology.Data from the assay component CEETOX_H295R_11DCORT was analyzed into 1 assay endpoint. This assay endpoint, CEETOX_H295R_11DCORT, was analyzed with bidirectional fitting relative to DMSO as the negative control and baseline of activity. Using a type of inducible reporter, gain or loss-of-signal activity using HPLC-MS-MS was used to understand synthesis of 11-Deoxycortisol in H295R cell line at 48hr of chemical exposure. To generalize the intended target to other relatable targets, this assay endpoint is annotated to the steroid hormone intended target family, where the subfamily is glucocorticoids.
# Cell culture and media preparation procedures were conducted in accordance with OECD Test No. 456 guidelines, with minor modifications. H295R cells (ATCC CRL-2128) were expanded for 5 passages and frozen in batches in liquid nitrogen. Prior to the steroidogenesis assay, H295R cells were thawed and passed at least 4 times. The maximum passage was 10. Cells were maintained in a 1:1 mixture of DMEM/F12 supplemented with 5ml/L ITS+ Premix (BD Bioscience) and 12.5 ml/L Nu-Serum (BD Bioscience). After seeding cells into 96-well plates at 50-60% confluency, cells were allowed to adhere overnight. Prior to chemical testing, culture medium was replaced with 175 uL medium containing 10 uM forskolin to stimulate steroidogenesis for 48 hours. Following prestimulation, forskolin medium was replaced with medium containing test chemical solubilized in DMSO (ensuring a final concentration of 0.1% DMSO). Test chemicals were incubated for 48 hours, then the medium was removed and split into 2 vials containing approximately 75uL each, and stored at -80 C prior to hormone analysis. For steroid quantification, media samples were shipped to OpAns, LLC (Durham, NC) on dry ice, and samples were thawed to room temperature prior to liquid-liquid extraction. Steroid hormones were extracted from media samples using methyl tertbutyl ether (MTBE). An extra derivatization with dansyl chloride was included for estrogen (estrone and estradiol) detection only. Steroid hormones were separated by HPLC, eluted using a reverse phase C18 gradient with electrospray positive ionization, followed by quantification by tandem mass spectrometry (MS/MS). Data were acquired on a MassHunter Workstation Acquisition version B03.01 (Agilent Technologies, Inc.) and processed using MassHunter Quantitative Analysis for QQQ. Accuracy was determined for each hormone analyte from 3 standards to determine upper and lower limits of quantification (ULOQ and LLOQ, respectively) using a 7-point standard curve. Precision and accuracy of the extraction and quantification methods were calculated as the percent relative standard deviation (%RSD) of the spiked standards and percent spiked standard recovered, respectively. The goal was to achieve 100% accuracy (i.e., recover all spiked-in standard at quantification with minimal loss during run time) and good precision (i.e., have %RSD <15% to ensure reproducibility). Test medium was removed following chemical exposure, and cell viability was evaluated in the same wells by MTT. MTT procedures were as follows: after removal of test medium, 500 uL of 0.5 mg/ml of 3-[4,5-dimethylthiazol-2-y]2,5-diphenyltetrazoliumbromide solution was added to the cells. Following a 4-hour incubation at 37 C and 5% CO2 to allow formazan-crystal formation, the MTT solution was removed and blue formazan salt crystals were solubilized using 500uL anhydrous isopropanol with shaking for 20 minutes. […]
Compound,outcome,AC50
CCc1cc(C(C)(C)C)c(O)c(C(C)(C)C)c1,inactive,
CC(CN=Cc1ccccc1O)N=Cc1ccccc1O (stereo unspecified),,3.89 µM (active)
CCCCCCCCN1CCCC1=O,inactive,
CCC(C)c1cc([N+](=O)[O-])cc([N+](=O)[O-])c1OC(=O)OC(C)C (stereo unspecified),inactive,
CC=Cc1ccc(OCC)c(O)c1,inactive,
C=C1CC[C@H](O)C/C1=C/C=C1\CCC[C@]2(C)[C@@H]([C@H](C)/C=C/[C@H](C)C(C)C)CC[C@@H]12,,19.8 µM (active)
COc1ccc(N=Nc2cc(C)c(N=Nc3ccc(S(=O)(=O)O)cc3)cc2OC)cc1,inactive,
Cc1cc(=O)oc2cc(N(C)C)ccc12,inactive,
CC1(C)C(=O)N(Cl)C(=O)N1Br,inactive,
CCOC(=O)[C@@H](C)Oc1ccc(Oc2nc3ccc(Cl)cc3o2)cc1,inactive,
COCCc1ccc(OCC(O)CNC(C)C)cc1 (stereo unspecified),,28.6 µM (active)
BrCc1cccc(Oc2ccccc2)c1,inactive,
COc1ccc(CCN2CCC(Nc3nc4ccccc4n3Cc3ccc(F)cc3)CC2)cc1,,1.49 µM (active)
CC(C)Nc1nc(N)nc(Cl)n1,inactive,
Nc1ccc(N)c2c1C(=O)c1ccccc1C2=O,,7.09 µM (active)
CC(C)(C)CC(C)(C)c1ccc(OCCOCC[N+](C)(C)Cc2ccccc2)cc1,inactive,

# From PubChem BioAssay (EPA / NIEHS)
